# An excerpt weighted towards active compounds, which were near 5.4% of everything screened.
# ALR inh: inhibitors of human sulfhydryl oxidase ALR; P55789; purified ALR, DTT oxidation, H2O2 HRP-luminol luminescence; inhibition, % (no concentration beside the values); 290,000 compounds, 3.8% hits;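 active = mean replicate inhibition above about 79%, with every replicate also reaching it, limit read from the data; inconclusive = only one of the two criteria met; inactive = mean below limit and not every replicate reaching it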
# PP1 counter: PP1-alpha (human) inhibition in PP5 counter-screen; purified PP1alpha, OMFP fluorescence; 320,000 compounds, 0.9% hits; P62136; inhibition, % at 6.7 µM;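 active = inhibition above the mean inhibition of all tested compounds plus 3 SD, computed separately for each screening campaign, cut at about 15% in these data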
# PP5 primary: PP5 (human) phosphatase inhibition | P53041 | purified PP5c, OMFP substrate fluorescence | inhibition, % at 6.7 µM | 320,000 compounds, 0.18% hits | AID 1987;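 active = inhibition above the campaign's mean inhibition across all tested compounds plus 3 SD, cut at about 9.5% in these data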;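 also: 0% = DMSO only and 100% = 100 µM cantharidin control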
# Target sequence (P53041 whole entry, looked up): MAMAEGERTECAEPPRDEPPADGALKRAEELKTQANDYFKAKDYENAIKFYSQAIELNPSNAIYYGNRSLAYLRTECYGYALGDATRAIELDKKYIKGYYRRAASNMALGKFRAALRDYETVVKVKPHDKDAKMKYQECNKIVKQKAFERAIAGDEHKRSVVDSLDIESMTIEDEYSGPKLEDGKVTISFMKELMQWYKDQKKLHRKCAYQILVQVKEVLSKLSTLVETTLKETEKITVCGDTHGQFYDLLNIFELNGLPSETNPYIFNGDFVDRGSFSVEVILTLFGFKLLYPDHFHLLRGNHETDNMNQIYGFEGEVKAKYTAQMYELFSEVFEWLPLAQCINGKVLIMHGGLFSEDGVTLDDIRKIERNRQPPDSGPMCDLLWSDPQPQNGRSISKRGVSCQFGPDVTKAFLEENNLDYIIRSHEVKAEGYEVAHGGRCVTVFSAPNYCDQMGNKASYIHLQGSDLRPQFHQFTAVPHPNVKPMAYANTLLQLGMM
# Calb FLC: C. albicans growth modulation with fluconazole; growth inhibition, % (test concentration not listed); C. albicans CaCi-2 (fluconazole-resistant clinical isolate) + fluconazole, Alamar Blue growth, 48 h; 300,000 compounds, 0.57% hits;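 active = growth inhibition above about 58% in most replicates, limit read from the data, passing the limit was not always enough; inconclusive = exactly half the replicates above a set limit; inactive = most replicates below a set limit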;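 also: all wells also contain fluconazole at 8 µg/ml as a sub-toxic cotreatment; 0% = median of DMSO wells and 100% = median of geldanamycin control wells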
# CSC inhib: blocks cancer stem cells. 300,000 compounds, 1.1% hits. inhibition, % at 7.5 µM. cancer stem cell-like cells viability, luminescence; in the data active = inhibition above about 75%; inconclusive = no clear call, values can overlap the other calls; tested in HMLE shEcad cells
# Starred values were filed as active, the others as inactive; u = inconclusive; x = no result shown.
SMILES,ALR inh,PP1 counter,PP5 primary,Calb FLC,CSC inhib
O=C(O)c1nn(CC(=O)N2CCN(c3ncc(C(F)(F)F)cc3Cl)CC2)c(=O)c2ccccc12,-7.7,8.6,-5.3,3.4,2.6
CCCOc1cccc(C(=O)Nc2cccnc2)c1,3.8,-1.9,-0.2,110.2*,-5.5
O=C(c1ccco1)N1CCN(C(=O)c2cc(-c3ccccn3)nc3ccc(Cl)cc23)CC1,x,4.0,1.4,6.1,24.3
Cc1ccc(NC(=O)C(C)SCc2nc3sc(C)c(C)c3c(=O)[nH]2)nc1 (stereo not given),98.7*,-2.2,0.3,0.5,10.8
O=C(Nc1ccc2c(c1)nc1n2CCSC1)c1ccccc1,99.2*,12.7,0.8,-4.0,10.3
COCCOC(=O)C1=C(C)NC2=C(C(=O)CCC2)C1c1ccc2c(c1)OCO2 (stereo not given),-3.2,-7.3,-1.6,4.0,-12.1
OCCN(CCO)CC(O)COc1ccc2c(c1)OCO2 (stereo not given),-9.8,0.2,3.4,-6.9,-3.9
COc1cccc(N2CCN(CC(=O)NCc3cccs3)CC2)c1,98.6*,-4.6,-1.0,-2.4,-2.0
O=Nc1c(O)n(Cc2cccc(Cl)c2)c2ccccc12,0.6,0.6,-3.1,84.1*,1.5
Oc1ccc(N=Cc2ccc(O)c(O)c2)cc1,99.0*,9.3,3.3,31.3,2.8
Cc1cccc(OCC(=O)Nc2cc(NC(=O)COc3cccc(C)c3C)cc(C(=O)O)c2)c1C,80.4*,-0.5,1.6,-2.3,9.3
Cc1sc2nc(CSC(C)C(=O)Nc3ccccn3)[nH]c(=O)c2c1C (stereo not given),3.3,0.7,0.7,x,1.2
O=C(CSc1nnc(CN2CCCC2)n1-c1ccccc1)c1ccc2c(c1)OCO2,8.6,x,x,x,42.8
CCN(CCNC(=O)c1cccc(N2CCCC2=O)c1)c1ccccc1,98.4*,1.9,2.3,x,-9.9
O=C(c1cccc(C(F)(F)F)c1)C1CCCN(C(=O)c2cc(C3CC3)[nH]n2)C1 (stereo not given),86.1*,-0.7,1.1,-3.5,-7.9
COc1cc(OC)c(NC(=S)NCc2ccccc2)cc1Cl,-11.2,-5.2,1.0,125.5*,-17.2
S=c1[nH]nc(-c2ccco2)n1/N=C/c1ccc(Cl)cc1Cl,73.1,5.2,0.6,29.1,-2.6
CCCCCCCNC(=O)C1(CC2CC(c3cccc(Br)c3)=NO2)CCN(C(=O)Cc2ccc(F)cc2)CC1 (stereo not given),x,9.6,4.1,x,10.7
C=CCOc1c(Br)cc(CNn2c(C)n[nH]c2=S)cc1OCC,6.6,-2.6,1.5,12.8,-1.0
C/C(=N\Nc1ccc(F)cc1)c1ccncc1,x,1.8,1.5,-17.3,23.0
CCOc1ccc(CNC(=S)N/N=C\c2ccc([N+](=O)[O-])cc2)cc1,98.6*,1.7,2.9,-0.3,-4.0
COc1ccc(/C=C/C(=O)NC(=S)NCc2ccccc2)cc1OC,0.0,15.5*,0.2,-0.2,-4.7
CC(=O)OC[C@]12CC[C@H]3[C@@](C)(CC[C@H]4C(C)(C)CCC[C@]34C)[C@@H]1C[C@@H](C1=CC(=O)O[C@@H]1OC(C)=O)O2,-2.6,x,x,x,125.5*
COc1ccc(C)cc1N=Nc1ccc(O)c2ncccc12,x,x,x,108.8*,x
CC(=O)Nc1ccc(NC(=O)CSc2ccccn2)cc1,-7.5,-4.2,-1.8,-6.0,-26.2
SMILES,ALR inh,PP1 counter,PP5 primary,Calb FLC,CSC inhib
CCOC(=O)c1c(NC(=O)CCc2ccc(CC)o2)sc(C)c1C,97.5*,0.5,3.1,-3.9,8.0
CCOc1cc(/C=C2\C(=O)ON=C2c2ccccc2)ccc1OC,92.3*,-0.1,0.5,9.5,2.0
CCC(C)[C@H](NC(=O)CCn1nnc2ccccc2c1=O)C(=O)O (stereo not given in full),-3.5,2.5,-2.7,6.8,3.4
CCc1ccc(OCC(=O)NC2CCCCC2)c(Br)c1,-9.4,0.1,3.9,-12.7,17.9
COc1cc(Cl)c(C)cc1NC(=O)COC(=O)/C=C/c1c(C)nn(C2CCS(=O)(=O)C2)c1Cl (stereo not given),-22.2,4.8,2.1,-4.9,-16.6
COc1ccc(-c2csc(NC3=NCCCCC3)n2)cc1,97.7*,1.8,0.5,16.1,21.5
Cc1ccc(NCc2nnc(SCC(N)=O)o2)c(C)c1,38.5,2.7,-0.6,-11.2,-10.5
COc1cc(/C=N/NC(=O)c2ccc(O)cc2)ccc1Oc1ccc([N+](=O)[O-])cn1,92.4*,-4.0,2.1,-1.9,5.9
O=c1c2ccccc2oc2ccc(-c3ccc4cc[nH]c4c3)cc12,0.7,x,x,x,89.5*
CC(=O)c1ccc(OCC(O)CN2CCN(S(=O)(=O)c3c(C)cc(C)cc3C)CC2)cc1 (stereo not given),2.4,x,x,5.6,-1.3
Cc1ccc(O)c(C(=O)/C=C/c2ccc3c(c2)OCCO3)c1,37.5,-0.4,3.6,9.5,25.9

# Bioassay records as filed in PubChem.
